# Data: the supplement of paper PMC6411743
# ± gives the standard deviation of the averaged measurements. The full data set covers some 5,400 targets. This sample favours those with the largest changes.
# How the values were obtained:
# Test in all cases: NP40-soluble protein abundance relative to vehicle (solubility fold change) (ratio); higher = more soluble protein in presence of GTP
# ARHGAP1 = target: T1, ARHGAP1 (UniProt Q07960)
# T1 sequence (whole entry): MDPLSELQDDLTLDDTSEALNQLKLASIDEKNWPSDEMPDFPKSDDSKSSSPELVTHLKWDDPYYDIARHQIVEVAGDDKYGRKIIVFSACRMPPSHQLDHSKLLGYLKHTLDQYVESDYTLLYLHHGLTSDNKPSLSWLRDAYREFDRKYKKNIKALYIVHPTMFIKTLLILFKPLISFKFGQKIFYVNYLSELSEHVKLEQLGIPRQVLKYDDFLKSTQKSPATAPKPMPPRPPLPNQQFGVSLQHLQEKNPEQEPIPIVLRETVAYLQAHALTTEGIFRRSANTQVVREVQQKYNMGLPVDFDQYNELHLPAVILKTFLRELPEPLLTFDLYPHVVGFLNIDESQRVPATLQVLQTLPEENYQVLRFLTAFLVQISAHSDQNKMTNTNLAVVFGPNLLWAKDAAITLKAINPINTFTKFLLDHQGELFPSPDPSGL
# Procedure, shortened: (§1)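 Values are fold changes against the detergent-processed vehicle, based on vsn-normalised intensities. Jurkat crude lysate was treated at eight concentrations from 0.1 to 10 mM (10 min at room temperature, then 3 min at 37 °C), solubilised with 0.8% NP40 and benzonase, ultracentrifuged and analysed by TMT-labelled LC-MS/MS over three independent experiments.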
# [1] = target: T2, UniProt Q08170|A0A0D9SEM4
# T2 sequence (whole entry): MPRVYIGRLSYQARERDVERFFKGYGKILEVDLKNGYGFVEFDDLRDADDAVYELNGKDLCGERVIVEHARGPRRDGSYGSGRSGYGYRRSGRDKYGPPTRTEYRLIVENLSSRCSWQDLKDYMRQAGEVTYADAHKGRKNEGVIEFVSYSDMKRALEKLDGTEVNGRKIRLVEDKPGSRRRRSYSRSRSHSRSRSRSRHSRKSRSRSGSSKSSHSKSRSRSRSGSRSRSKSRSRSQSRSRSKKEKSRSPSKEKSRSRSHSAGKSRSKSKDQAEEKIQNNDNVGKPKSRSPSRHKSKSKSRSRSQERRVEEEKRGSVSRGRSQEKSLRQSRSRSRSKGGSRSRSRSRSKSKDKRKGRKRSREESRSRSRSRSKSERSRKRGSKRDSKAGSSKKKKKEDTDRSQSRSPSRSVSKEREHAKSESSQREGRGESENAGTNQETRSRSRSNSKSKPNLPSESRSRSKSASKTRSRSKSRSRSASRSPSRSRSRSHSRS
# Procedure, shortened: as §1
# [2] = target: T3, UniProt Q4ADV7|Q4ADV7-3|Q4ADV7-2
# T3 sequence (whole entry): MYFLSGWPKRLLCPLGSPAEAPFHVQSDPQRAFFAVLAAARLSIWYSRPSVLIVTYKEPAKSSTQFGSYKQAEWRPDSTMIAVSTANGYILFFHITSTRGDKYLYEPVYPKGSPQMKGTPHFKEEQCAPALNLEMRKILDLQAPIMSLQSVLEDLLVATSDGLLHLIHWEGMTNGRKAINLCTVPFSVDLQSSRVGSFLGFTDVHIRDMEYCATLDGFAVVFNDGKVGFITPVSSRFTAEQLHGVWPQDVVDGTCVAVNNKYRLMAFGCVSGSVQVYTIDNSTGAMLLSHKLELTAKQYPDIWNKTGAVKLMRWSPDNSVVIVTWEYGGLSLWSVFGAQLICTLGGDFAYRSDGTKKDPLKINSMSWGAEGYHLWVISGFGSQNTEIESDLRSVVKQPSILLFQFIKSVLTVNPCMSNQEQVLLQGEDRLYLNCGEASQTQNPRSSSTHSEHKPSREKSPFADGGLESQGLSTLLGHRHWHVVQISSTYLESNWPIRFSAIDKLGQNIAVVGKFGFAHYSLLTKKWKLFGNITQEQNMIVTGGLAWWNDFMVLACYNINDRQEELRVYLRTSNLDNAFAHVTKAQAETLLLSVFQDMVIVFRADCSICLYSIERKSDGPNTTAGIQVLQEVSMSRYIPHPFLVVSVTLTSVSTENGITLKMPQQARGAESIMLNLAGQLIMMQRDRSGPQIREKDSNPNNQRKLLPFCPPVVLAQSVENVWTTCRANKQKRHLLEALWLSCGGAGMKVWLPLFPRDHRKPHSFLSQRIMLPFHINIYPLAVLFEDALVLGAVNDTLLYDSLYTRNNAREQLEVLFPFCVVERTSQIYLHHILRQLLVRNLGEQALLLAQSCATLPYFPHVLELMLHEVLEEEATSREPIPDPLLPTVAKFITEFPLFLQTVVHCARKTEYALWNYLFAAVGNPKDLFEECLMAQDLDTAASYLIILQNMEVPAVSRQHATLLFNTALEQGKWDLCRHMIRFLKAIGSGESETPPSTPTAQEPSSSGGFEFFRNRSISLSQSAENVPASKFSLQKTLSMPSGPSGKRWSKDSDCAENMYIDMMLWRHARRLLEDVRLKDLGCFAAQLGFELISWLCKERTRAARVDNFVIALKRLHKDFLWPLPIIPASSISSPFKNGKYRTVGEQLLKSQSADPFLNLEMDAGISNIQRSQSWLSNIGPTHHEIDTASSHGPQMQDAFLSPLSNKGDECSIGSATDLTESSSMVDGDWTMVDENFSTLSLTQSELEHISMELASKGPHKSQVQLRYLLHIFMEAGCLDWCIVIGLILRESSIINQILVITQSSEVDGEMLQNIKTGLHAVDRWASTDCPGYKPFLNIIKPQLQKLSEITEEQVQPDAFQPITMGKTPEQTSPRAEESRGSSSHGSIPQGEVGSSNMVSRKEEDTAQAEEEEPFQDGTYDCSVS
# Procedure, shortened: as §1
# UniProt Q68CQ4 = target: T4, UniProt Q68CQ4
# T4 sequence (whole entry): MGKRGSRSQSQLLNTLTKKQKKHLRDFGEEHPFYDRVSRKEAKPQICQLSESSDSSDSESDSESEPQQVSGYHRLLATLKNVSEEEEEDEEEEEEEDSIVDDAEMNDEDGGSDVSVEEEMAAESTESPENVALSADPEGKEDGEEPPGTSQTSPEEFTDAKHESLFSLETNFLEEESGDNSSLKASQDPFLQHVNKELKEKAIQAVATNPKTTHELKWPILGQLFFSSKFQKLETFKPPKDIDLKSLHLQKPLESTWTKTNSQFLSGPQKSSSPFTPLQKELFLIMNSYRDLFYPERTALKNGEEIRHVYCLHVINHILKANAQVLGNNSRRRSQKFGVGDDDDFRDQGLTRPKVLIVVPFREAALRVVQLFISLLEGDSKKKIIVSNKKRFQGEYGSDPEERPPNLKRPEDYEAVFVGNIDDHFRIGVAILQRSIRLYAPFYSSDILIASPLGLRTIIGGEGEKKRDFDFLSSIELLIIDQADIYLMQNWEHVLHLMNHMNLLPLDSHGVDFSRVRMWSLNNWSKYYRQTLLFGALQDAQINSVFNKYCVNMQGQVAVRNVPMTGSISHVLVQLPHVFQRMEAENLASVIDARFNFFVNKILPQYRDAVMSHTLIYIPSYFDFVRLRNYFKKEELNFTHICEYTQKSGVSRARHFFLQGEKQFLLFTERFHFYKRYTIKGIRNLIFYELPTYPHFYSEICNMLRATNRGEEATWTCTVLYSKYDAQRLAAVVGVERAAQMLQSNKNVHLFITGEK
# Procedure, shortened: as §1
# [3] = target: T5, UniProt Q6ULP2|Q6ULP2-2|Q6ULP2-4|Q6ULP2-5|Q6ULP2-3
# T5 sequence (whole entry): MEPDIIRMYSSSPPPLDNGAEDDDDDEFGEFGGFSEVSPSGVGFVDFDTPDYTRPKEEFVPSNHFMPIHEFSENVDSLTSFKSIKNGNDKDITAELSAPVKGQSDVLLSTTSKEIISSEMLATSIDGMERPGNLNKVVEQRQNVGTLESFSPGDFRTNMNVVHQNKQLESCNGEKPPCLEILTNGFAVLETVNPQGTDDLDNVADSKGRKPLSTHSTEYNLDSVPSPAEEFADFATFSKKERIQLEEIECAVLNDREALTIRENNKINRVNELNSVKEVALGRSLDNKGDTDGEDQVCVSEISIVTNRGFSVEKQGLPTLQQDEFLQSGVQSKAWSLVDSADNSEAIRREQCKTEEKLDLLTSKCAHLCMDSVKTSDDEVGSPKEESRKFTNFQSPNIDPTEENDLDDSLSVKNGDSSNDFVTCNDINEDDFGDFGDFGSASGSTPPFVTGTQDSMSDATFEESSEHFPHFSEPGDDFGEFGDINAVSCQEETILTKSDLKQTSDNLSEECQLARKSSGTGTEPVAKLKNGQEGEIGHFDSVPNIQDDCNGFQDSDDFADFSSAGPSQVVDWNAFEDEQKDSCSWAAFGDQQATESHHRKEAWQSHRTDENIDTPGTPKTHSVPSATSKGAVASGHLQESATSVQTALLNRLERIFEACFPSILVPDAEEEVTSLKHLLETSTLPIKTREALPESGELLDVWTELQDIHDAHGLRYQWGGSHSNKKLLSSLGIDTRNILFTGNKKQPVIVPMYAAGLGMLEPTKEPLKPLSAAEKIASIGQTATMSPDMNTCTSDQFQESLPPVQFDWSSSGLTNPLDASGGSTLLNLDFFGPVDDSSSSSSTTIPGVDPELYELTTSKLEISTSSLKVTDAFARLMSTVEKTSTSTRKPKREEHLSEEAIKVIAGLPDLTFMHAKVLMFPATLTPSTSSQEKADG
# Procedure, shortened: as §1
smiles,measurement,setting,value
Nc1nc2c(ncn2[C@@H]2O[C@H](COP(=O)(O)OP(=O)(O)OP(=O)(O)O)[C@@H](O)[C@H]2O)c(=O)[nH]1 [guanosine triphosphate],NP40-soluble protein abundance,ARHGAP1; concentration: 0.1mM,0.963 ± 0.015
same,NP40-soluble protein abundance,ARHGAP1; concentration: 0.5mM,0.961 ± 0.012
same,NP40-soluble protein abundance,ARHGAP1; concentration: 1mM,0.952 ± 0.011
same,NP40-soluble protein abundance,ARHGAP1; concentration: 2mM,0.93 ± 0.045
same,NP40-soluble protein abundance,ARHGAP1; concentration: 4mM,0.942 ± 0.042
same,NP40-soluble protein abundance,ARHGAP1; concentration: 6mM,0.911 ± 0.037
same,NP40-soluble protein abundance,ARHGAP1; concentration: 8mM,0.867 ± 0.06
same,NP40-soluble protein abundance,ARHGAP1; concentration: 10mM,0.908 ± 0.064
same,NP40-soluble protein abundance,[1]; concentration: 0.1mM,0.928 ± 0.042
same,NP40-soluble protein abundance,[1]; concentration: 0.5mM,1.23 ± 0.055
same,NP40-soluble protein abundance,[1]; concentration: 1mM,1.27 ± 0.028
same,NP40-soluble protein abundance,[1]; concentration: 2mM,1.15 ± 0.052
same,NP40-soluble protein abundance,[1]; concentration: 4mM,0.94 ± 0.034
same,NP40-soluble protein abundance,[1]; concentration: 6mM,1.09 ± 0.042
same,NP40-soluble protein abundance,[1]; concentration: 8mM,1.2 ± 0.053
same,NP40-soluble protein abundance,[1]; concentration: 10mM,1.08 ± 0.035
same,NP40-soluble protein abundance,[2]; concentration: 0.1mM,1.09 ± 0.11
same,NP40-soluble protein abundance,[2]; concentration: 0.5mM,1.13 ± 0.091
same,NP40-soluble protein abundance,[2]; concentration: 1mM,1.02 ± 0.04
same,NP40-soluble protein abundance,[2]; concentration: 2mM,1.07 ± 0.077
same,NP40-soluble protein abundance,[2]; concentration: 4mM,1.12 ± 0.18
same,NP40-soluble protein abundance,[2]; concentration: 6mM,0.946 ± 0.025
same,NP40-soluble protein abundance,[2]; concentration: 8mM,0.92397 ± 0.00016
same,NP40-soluble protein abundance,[2]; concentration: 10mM,0.963 ± 0.19
same,NP40-soluble protein abundance,UniProt Q68CQ4; concentration: 0.1mM,1.02 ± 0.068
same,NP40-soluble protein abundance,UniProt Q68CQ4; concentration: 0.5mM,1.02 ± 0.051
same,NP40-soluble protein abundance,UniProt Q68CQ4; concentration: 1mM,1.01 ± 0.048
same,NP40-soluble protein abundance,UniProt Q68CQ4; concentration: 2mM,0.992 ± 0.04
same,NP40-soluble protein abundance,UniProt Q68CQ4; concentration: 4mM,0.999 ± 0.026
same,NP40-soluble protein abundance,UniProt Q68CQ4; concentration: 6mM,0.994 ± 0.042
same,NP40-soluble protein abundance,UniProt Q68CQ4; concentration: 8mM,1.02 ± 0.046
same,NP40-soluble protein abundance,UniProt Q68CQ4; concentration: 10mM,1.03 ± 0.048
same,NP40-soluble protein abundance,[3]; concentration: 0.1mM,1.01 ± 0.098
same,NP40-soluble protein abundance,[3]; concentration: 0.5mM,1.02 ± 0.066
same,NP40-soluble protein abundance,[3]; concentration: 1mM,0.979 ± 0.064
same,NP40-soluble protein abundance,[3]; concentration: 2mM,1 ± 0.044
same,NP40-soluble protein abundance,[3]; concentration: 4mM,1.06 ± 0.041
same,NP40-soluble protein abundance,[3]; concentration: 6mM,1 ± 0.023
same,NP40-soluble protein abundance,[3]; concentration: 8mM,1.03 ± 0.033
same,NP40-soluble protein abundance,[3]; concentration: 10mM,1.02 ± 0.042
